PrPC TRFRET: inhibitors of human cell surface prion protein PrPC; P04156; TR-FRET read-out; 370,000 compounds, 0.43% hits; AID 720596; inhibition, % at 13.8 µM; in the data active = inhibition above about 24%; also: 0% = median of the test wells and 100% = reference compound wells
BH1578 lux ind: quorum light induction in luxS cqsA deficient V. cholerae. V. cholerae BH1578 lux reporter, luminescence, 6 h. AID 588436. 350,000 compounds, 0.16% hits. activation, % at 18.7 µM; in the data active = activation mostly above about 9.7%, no sharp cut-off
CCHFV vOTU inh: CCHFV vOTU protease inhibition. AID 651958. Pep-AMC fluorescence. 370,000 compounds, 0.55% hits. inhibition, % at 11.5 µM; in the data active = inhibition above about 30%; also: 0% = vehicle wells with enzyme and 100% = no enzyme wells
TcdB inh: inhibitors of Clostridioides difficile toxin B glycohydrolase; TcdB glycohydrolase enzymatic assay, plate reader; inhibition, % at 9.99 µM; 350,000 compounds, 0.24% hits; in the data active = inhibition above about 10%
VHR inh abs: inhibitors of human VHR1 phosphatase (DUSP3); AID 1654; 290,000 compounds, 0.52% hits; inhibition, % at 13.3 µM; P51452; recombinant VHR phosphatase, pNPP absorbance; in the data active = inhibition above about 50%
SSB-PriA inh: blocks PriA binding to SSB C-terminal tail; AlphaScreen SSBct-PriA binding, biotinylated peptide; inhibition, % at 33 µM; 430,000 compounds, 0.6% hits; AID 1272365; in the data active = inhibition mostly above about 37%, no sharp cut-off; inactive = mostly below about 20%;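 also: plate controls were negative control peptide for no effect and reference peptide for full effect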
* marks the source's active call; other numbers are inactive results; i = inactive; . = not tested or not shown; + = active, no number; ! = not active in a repeat. Only some compounds are listed: those with a hit (about 1.5% of all), similar ones and a draw of the others.

SMILES | PrPC TRFRET | BH1578 lux ind | CCHFV vOTU inh | TcdB inh | VHR inh abs | SSB-PriA inh
COc1cc(OC)cc(C(=O)Nc2nc(CC(=O)N3c4ccccc4C[C@@H]3C)cs2)c1 | . | . | . | . | . | -8
CSc1nnnn1CCn1nnnc1SC | 36* | -1 | 1 | . | 22 | -10
CCCn1c(N)c(N(CCOC)C(=O)c2ccccc2F)c(=O)[nH]c1=O | 8 | i | 11 | 1 | 12 | -3
COc1ccc(C(=O)CN2CCN(CCN3C(=O)c4cccc5cccc(c45)C3=O)CC2)cc1 | -26 | -1 | -8 | 1 | . | 62*!
O=C(O)c1ccc(=O)[nH]n1 | . | . | . | . | . | 41*
COc1ccc(N(CC(=O)N/N=C/c2cccnc2)S(=O)(=O)c2ccccc2)c(OC)c1 | -1 | i | -3 | 0 | 53* | .
Cc1cc2cc(CNC(=S)NCc3ccccc3)ccc2[nH]1 | . | . | . | . | . | 47
O=C(/C=C/c1ccccc1)NC(=S)NNC(=O)c1cnccn1 | 3 | i | -10 | 1 | 8 | 83*
COc1ccc(-c2ccc3c(c2)[C@@H]2[C@@H](CCN2C(=O)C2CC2)[C@H](CO)N3C)cc1 | . | . | . | 13* | . | .
O=C(NCc1ccco1)c1ccc(Cl)c(S(=O)(=O)N2CCc3ccccc32)c1 | 2 | 0 | -6 | 1 | 56* | 4
O=C(NCc1ccccc1)C1CC(=O)N(C2CCCCCC2)C1 (centres undefined) | -3 | i | 6 | 1 | 22 | -5
Cc1c(Cl)ccc2sc(N(CCCn3ccnc3)C(=O)COc3ccccc3)nc12 | . | . | . | . | . | 43*
COc1ccc(CCNC(=O)CC(C)S(=O)(=O)c2ccc3c(c2)NC(=O)CO3)cc1OC (centres undefined) | -4 | i | 10 | 2 | 59* | -1
CC(C)N(C(=O)Cn1c2ccc(Br)cc2c2nc3ccccc3nc21)c1ccccc1 | . | . | . | . | . | 13
COc1cccc(-c2sc3ccccc3c2-c2ccc(OCCN(C)C)cc2)c1 | -10 | 1 | 10 | 2 | . | 40*
Cn1c(SCC(=O)NNC(=O)Cc2ccccc2)nnc1-c1ccccc1 | 3 | 31* | -11 | . | 6 | -13
Cc1ccc(C(=O)C(C)[n+]2ccc(N(C)C)cc2)cc1 (centres undefined) | . | . | . | . | . | 6
CCOC(=O)Cc1csc(NC(=O)CSc2nnc(-c3ccncc3)o2)n1 | 6 | 0 | 0 | 1 | 53* | 5
Oc1ccc(CNc2ccccc2)c2cccnc12 | . | -1 | . | . | 8 | -16
CSc1ccccc1C(=O)N1CCN(c2nccn2-c2cccc(Cl)c2)CC1 | . | . | . | . | . | -20
O=C(Nc1nc(-c2ccccn2)cs1)c1ccc(=O)[nH]c1 | . | . | . | . | . | 95*
COc1ccc(N(CC(=O)NN=Cc2cccnc2)S(=O)(=O)c2ccccc2)c(OC)c1 | . | . | . | . | . | -13
Cc1ccc2[nH]c(-c3cccc(F)c3)cc(=O)c2c1 | 1 | -1 | 6 | 1 | -15 | 2
Cc1cc(NC(=O)c2ccc(-c3ccccc3)cc2)n(-c2nc3c(cnn3-c3ccccc3)c(=O)[nH]2)n1 | . | . | . | . | . | 8
CC(C)CC(=O)Nc1ccccc1N1CCCC1 | 0 | 0 | -11 | 0 | 8 | -10
SMILES | PrPC TRFRET | BH1578 lux ind | CCHFV vOTU inh | TcdB inh | VHR inh abs | SSB-PriA inh
COc1cc(OC)cc(C(=O)NNC(=O)c2ccccn2)c1 | 25* | 0 | 5 | -2 | 16 | -1
CCc1ccc(S(=O)(=O)NCC(C)(O)COC)s1 (centres undefined) | . | . | . | . | . | -5
O=C(c1ccco1)N1CCC(Cn2cccn2)CC1 | . | . | . | . | . | -14
Cc1cc(Cl)ccc1OCC(=O)O | 8 | 0 | 10 | 1 | 11 | -5
COc1cccc(NC(=O)c2oc3ccccc3c2NC(=O)C2CC2)c1 | 0 | i | -9 | 2 | 10 | 14
CC(=O)c1ccc(NC(=O)CCS(=O)(=O)c2ccc(C)cc2)cc1 | . | . | . | . | . | 0
C=CCN=c1scc(-c2ccc(C)cc2)n1/N=C/c1ccccn1 | . | . | . | . | . | +
CC(=O)Nc1cc(-c2ccc(F)cc2)[nH]n1 | 10 | 0 | 6 | 11* | 8 | 5
CCOC(=O)N1CCN(S(=O)(=O)c2cn(C)c(=O)n(C)c2=O)CC1 | -4 | -1 | -1 | 0 | 52* | 2
O=C(Nc1c[nH]c(=O)[nH]c1=O)c1cccc(F)c1 | 0 | i | 7 | 0 | -3 | -2
Cc1ccc2nc(NC(=O)CCNS(=O)(=O)c3cccs3)sc2c1 | 11 | 0 | 0 | . | 14 | -14
CCN1CCN(C(=S)NCCc2ccccc2)CC1 | 4 | 13 | -7 | . | 57* | -5
Cc1[nH]c2ccccc2c1C=NNC(=O)c1cc(-c2ccccc2)n[nH]1 | . | . | . | . | . | -3
O=C(Cn1cc(COc2ccc(Cl)c(Cl)c2)nn1)NS(=O)(=O)c1ccccc1OC(F)(F)F | -2 | 0 | 24 | 11* | . | .
O=C(NCCCN1CCN(c2ccccc2)CC1)C12CC3CC(CC(C3)C1)C2 | . | . | . | . | . | 4
Cc1cc(NC(=O)COC(=O)CC2CCCC2)c([N+](=O)[O-])cc1C | -5 | i | 10 | 3 | 20 | 14
CCCN1CCCc2cc(CCNS(=O)(=O)c3ccc(F)cc3F)ccc21 | . | . | . | . | . | 78*
CCOC(=O)c1sc(NC(=O)Nc2ccc([N+](=O)[O-])cc2)cc1C | . | . | . | . | . | 9
CCCCn1c(=O)[nH]c2nc3cc(N)ccc3nc2c1=O | -27 | -1 | 50* | -5 | 1 | -17
COCC(=O)N1CCN(c2ccc([N+](=O)[O-])cc2)CC1 | -28 | i | 9 | . | 6 | -8
COc1ccc(S(=O)(=O)Nc2cccc3c2O[C@H](CN(C)C(=O)NC(C)C)[C@@H](C)CN([C@H](C)CO)C3=O)cc1 | -2 | i | -7 | 3 | . | 99*
Cc1cc(C)nc(SCc2ccc(C(=O)O)o2)n1 | 2 | 3 | 10 | . | 22 | -15
c1ccc(-c2csc(-c3ccncc3)n2)cc1 | -17 | i | 5 | 0 | 52* | -1
O=Nc1cc(CN2CCOCC2)c(O)c2ncccc12 | . | . | . | . | . | 28
COc1cc(/C=C/CN2CCC(CO)(CC3CCCCO3)CC2)ccc1O (centres undefined) | -8 | 1 | 2 | 4 | 51* | -15
SMILES | PrPC TRFRET | BH1578 lux ind | CCHFV vOTU inh | TcdB inh | VHR inh abs | SSB-PriA inh
COc1cc(OC)cc(C(=O)N(CCCn2ccnc2)c2nc3cc(C)cc(C)c3s2)c1 | . | . | . | . | . | 40*
CCc1ccc(-c2cc3c(=O)n(Cc4ccccc4C)ccn3n2)cc1 | . | . | . | . | . | -9
Cc1sc2nc(CCCN3C(=O)c4cccc5cccc(c45)C3=O)n(CCO)c(=O)c2c1C | . | . | . | . | . | -1
O=C(CN(c1ccc(F)cc1)S(=O)(=O)c1ccc2c(c1)OCCO2)NCc1cccnc1 | 0 | . | -4 | 0 | 13 | 52*
O/N=C/c1cccc[n+]1CCCCCC[n+]1ccccc1/C=N/O | -6 | -1 | -7 | 0 | 60* | .
COc1ccc(OC)c(/C=C(\C#N)c2nc(-c3cccs3)cs2)c1 | . | . | . | . | . | -75
Cc1ccc(Cl)cc1NC(=O)CNC(=O)N1CC(=O)Nc2ccccc21 | -5 | -3 | 14 | 1 | 57* | 3
Cc1cc(NC(=O)c2coc(NC(=O)c3cccs3)n2)no1 | . | . | . | . | . | -9

Screening results as filed in PubChem BioAssay.
